Assay outcomes from PubChem BioAssay.
eIF4E 4G PPI – eIF4E/eIF4G interaction inhibition in translation initiation; inhibition, % at 21.7 µM; 220,000 tested, 0.37% active; TR-FRET eIF4E-eIF4GI(517-606) binding, 2 h; AID 782;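 active = inhibition above about 30%, limit read from the data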;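 note: 0% = full FRET control wells and 100% = background wells lacking eIF4GI fragment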
eIF4H FP inh – inhibitors of RNA binding by human eIF4H | eIF4H fluorescence polarization binding assay | inhibition, % at 35 µM | 290,000 tested, 0.94% active | Q15056;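 note: calls also rest on retests at 20 µM and on dose response follow-up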
EBV gp42 block – blocks Epstein-Barr virus glycoprotein 42 binding. Fluorescence polarization binding assay, mP read-out. inhibition, % (tested at 21.74 µM). 220,000 tested, 0.42% active; in the data active = inhibition above about 50%
MLLE-PAM2 inh – blocks PAM2 peptide binding to the PABP1 MLLE domain; P11940; inhibition, % at 20 µM; GST-MLLE / FITC-PAM2 fluorescence polarization; 360,000 tested, 0.36% active; in the data active = inhibition above about 35%, passing the limit was not always enough;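 note: plate controls were DMSO wells with GST-MLLE for no effect and wells lacking GST-MLLE protein for full effect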
PABP polyA inh – blocks human PABP binding to poly(A) RNA; P11940; fluorescence polarization; calls only at 35 µM; 290,000 tested, 1% active; AID 2014;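 note: calls also rest on retests at 20 µM and on dose response follow-up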
Numbers without * were called inactive; i = inactive; ? = inconclusive; / = not tested or not shown; + = active, no number. Compounds with a hit are over-represented: about 1.7% of the library has one in this group of screens. Unless noted, the rule behind the calls is not given here.

SMILES	eIF4E 4G PPI	eIF4H FP inh	EBV gp42 block	MLLE-PAM2 inh	PABP polyA inh
CCN1C(=O)/C(=C\c2ccc(-c3cccc(C(=O)OC)c3)o2)SC1=Nc1ccc(C(=O)O)cc1	/	25.7	/	/	i
Cc1ccc(N2C(=O)CC(Sc3ccccc3C(=O)O)C2=O)cc1 (configuration not stated)	4.1	1.1	-21.4	50.0*	i
CC1(C)CC(=O)C2=C(C1)OC(N)=C(C#N)[C@@H]2c1ccccc1[N+](=O)[O-]	-3.5	?	54.0*	142.2	?
O=C(CSc1nnc(NC(=O)c2cccc(F)c2)s1)NC1CCCC1	/	3.5	/	1.1	i
O=C(COC(=O)c1cncc(Br)c1)NCc1ccc(F)cc1	2.1	9.9	-5.7	-4.0	?
CC1(OC(=O)C2CCCC2)C(=O)C=C2C=C3CCCCN3C=C2C1=O (configuration not stated)	1.6	?	-11.6	17.9	?
Cc1cc(C)c(NC(=O)C2CCCN2CCOC(=O)c2cccc([N+](=O)[O-])c2)c(C)c1 (configuration not stated)	-1.5	+	-4.9	9.7	+
C/C=C/c1ccc(OCCCCNCc2ccco2)c(OC)c1	0.0	8.0*	-20.0	0.7	+
Cc1onc(-c2ccccc2Cl)c1C(=O)N(C)CC(=O)Nc1ccc(F)c(F)c1F	/	/	/	11.7	/
CCOC(=O)C1CCN(C(=O)c2ccccc2)C(CC)C1=O (configuration not stated)	/	/	/	-3.0	/
C=CC[C@@H](CC(=O)N[C@H](CO)Cc1ccccc1)C(=O)N[C@H](COC(=O)[C@@H](CC=C)CC(=O)OC(C)(C)C)Cc1ccccc1	/	/	/	4.4	/
CN(C(=O)c1cccc(NC(=O)Cc2ccc(NC(=O)C3CCN(S(=O)(=O)c4cccc([N+](=O)[O-])c4)CC3)cc2)c1)C1CC1	/	/	/	17.2	/
Cc1cc2cc(CNC(=S)Nc3ccc(OC(F)(F)F)cc3)ccc2n1C	3.9	77.1	-0.3	46.0*	i
CCOC(=O)COc1ccc(/C=C2/SC(=Nc3ccccc3)N(Cc3cccnc3)C2=O)cc1OC	-6.8	-4.1	-5.8	2.4	i
CN(C)CCNC(=O)CNC(=S)N(Cc1ccccc1)Cc1cccnc1	6.7	-8.7	0.8	-62.8	i
N#Cc1ccccc1NC(=S)NC(=O)c1cccs1	/	-23.4	/	22.2	i
CCN(CCC(=O)O)c1ccccc1	6.6	-8.4	8.0	3.7	i
CC(=O)Nc1ccc(S(=O)(=O)NCc2ccc3c(c2)cc(C)n3C)cc1	-2.0	55.0*	12.1	50.3	+
CCCN(CCC)CCCNC(=O)C(NS(=O)(=O)c1ccc2c(c1)CCC(=O)N2)c1ccccc1 (configuration not stated)	0.8	7.5	-19.6	-8.0	i
C#Cc1ccc([C@@H]2C=C(C(=O)OCC=C)O[C@H](OCC)[C@H]2CCCO)cc1	5.5	87.8*	-20.4	7.4	i
CCCN(CC(=O)Nc1ccc(C(C)=O)cc1)CC(=O)Nc1ccccc1C	1.5	?	-4.2	-21.2	+
O=C(Nc1ccccc1F)N1CCC(NC(=O)C23CC4CC(CC(C4)C2)C3)CC1	/	-14.7	/	-8.8	i
C=CCSC1=C(C#N)C(c2ccccc2OCC)C(C#N)C(=O)N1 (configuration not stated)	-0.4	1.4	-12.2	41.0*	i
N#C/C(=C(/O)c1ccc(-c2cccc([N+](=O)[O-])c2)o1)c1nc2ccccc2s1	25.0	69.1*	85.7*	-19.8	+
Cc1cccc(NC(=S)NC(=O)c2cccs2)n1	4.8	1.3	-20.4	40.8*	i
SMILES	eIF4E 4G PPI	eIF4H FP inh	EBV gp42 block	MLLE-PAM2 inh	PABP polyA inh
COc1ccc(-c2nn(-c3ccccc3)cc2C2CC(c3cccs3)=NN2C(=O)CCC(=O)O)cc1 (configuration not stated)	-5.3	-8.4	1.6	1.3	i
CC(=O)Nc1ccc(NC(=O)C2CCN(C(=O)NC3CCCCC3)CC2)cc1	/	-15.1	/	3.2	i
CC(C)CNS(=O)(=O)c1ccc(S(=O)(=O)N2CCC3(CC2)OCCO3)cc1	-2.4	?	-17.6	5.9	+
O=C(O)O	-2.5	0.6*	7.9	/	i
Cc1sc(NC(=S)Nc2ccc(F)cc2)c(C(N)=O)c1C	-3.1	3.5	-3.8	34.8*	i
Cc1c(C(=O)N2CCOCC2)c(S(=O)(=O)Nc2cccc(C#N)c2)c(C)n1C	/	-0.1	/	10.3	i
Cc1ccc(OCC(=O)Nc2ccc3oc(=O)ccc3c2)c(C)c1	/	-5.9	/	-8.4	i
Cn1c(=O)oc2cc(S(=O)(=O)N3CCC4(CC3)OCCO4)ccc21	-1.5	95.1*	-34.8	-8.2	+
O=C(COC(=O)c1cccs1)NCc1ccco1	/	27.7	/	-9.8	i
